# In PubChem BioAssay (NCATS):
# Results filed as inconclusive are left out. The source made the active and inactive calls. The call rests on the fitted dose curve; in most records, active means well fitted cell-killing curve with a large enough effect; inconclusive means small, poorly fitted or top-dose-only effect; inactive means no such curve, though single readings can be large or run the other way.
# Test: qHTS of pediatric cancer cell lines to identify multiple opportunities for drug repurposing: Primary screen for Rh30 cells (AID 1347107); further: nearly all actives have a fitted effect of over 75% in size
# Details: Rh30 rhabdomyosarcoma viability, CellTiter-Glo luminescence, 48 h; series mostly up to 46 µM; activity change, negative = cytotoxic: at the top concentration
# Method in brief: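 Cells (500-1,000/well) rested 5 h, then received compounds for 48 h; metabolically active cells were measured by CellTiter-Glo luminescence. Final concentrations spanned up to 46 µM (MIPE, 11-point) or 0.59 nM-46 µM (NPC, 8-point) in primary screens, 11-point in follow-ups.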
# On the % scale 0 is the no-effect control and ±100 the full control effect; potency means the concentration at half of the fitted maximal effect.
Structure (SMILES),Potency,"activity change, negative = cytotoxic"
c1ccc(-c2oc3ncnc(NC[C@@H]4CCCO4)c3c2-c2ccccc2)cc1,18.7 µM (active),–
Cc1ccc(C(=O)N(CCCN)[C@@H](c2oc3cc(Cl)ccc3c(=O)c2Cc2ccccc2)C(C)C)cc1,–,-11.7% (inactive)
CC(C)n1c(C=C[C@H](O)C[C@H](O)CC(=O)O)c(-c2ccc(F)cc2)c2ccccc21,–,-13% (inactive)
Nc1ccn([C@@H]2O[C@H](CO)[C@@H](O)[C@H]2O)c(=O)n1,–,-10.4% (inactive)
Cc1csc(-c2nnc(Nc3ccc(Oc4ncccc4-c4ccnc(N)n4)cc3)c3ccccc23)c1,–,10.6% (inactive)
C[C@H]1COC2=C1C(=O)C(=O)c1c2ccc2c1CCCC2(C)C,–,9.49% (inactive)
CC[C@H](NC(=O)[C@H](C)NC)C(=O)N1C[C@@H](O)C[C@H]1Cc1c(-c2[nH]c3cc(F)ccc3c2C[C@H]2C[C@H](O)CN2C(=O)[C@H](CC)NC(=O)[C@H](C)NC)[nH]c2cc(F)ccc12,–,-4.41% (inactive)
Cc1ccc2c(c1)c1c(n2CCc2ccc(C)nc2)CCN(C)C1,–,18.9% (inactive)
CCCCCCOC(=O)N=C(N)c1ccc(NCc2nc3cc(C(=O)N(CCC(=O)OCC)c4ccccn4)ccc3n2C)cc1,–,16% (inactive)
C[C@@]1(c2cc(-c3cncnc3)c(F)cc2F)CCSC(N)=N1,–,-0.743% (inactive)
